Results on 40 compounds are retold here after PubChem BioAssay (NCI).

Values joined by “and” are separate entries in the source; they are usually repeats but may differ in a detail not shown here. Equal entries are not always repeated. This is part of a sample that, as a whole, favours compounds with a hit. Of some 79,000 tested, about 15% had one in any assay. A number with no mark means an inactive call. Active and inactive are the calls of the source. Cut-off read from the data, not from the text of the source: active = growth inhibition above about 70%; inactive = the rest. Where a SMILES comes first, the peptide text is derived from it.

The nature of the first assay: NCI Yeast Anticancer Drug Screen. Data for the bub3 strain (AID 167). The settings on record: S. cerevisiae bub3 mutant strain, hits give high values; at 50.0 µM unless noted. A digest of the protocol: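 Yeast carrying a defined mutation is treated with each compound, and growth is compared with that of vehicle-exposed cells to give inhibition.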
With `O=C(C[n+]1ccccc1)c1ccc(O)c(I)c1`, the growth inhibition was 0.35%.

Turning to `O=C1C(O)=C(O)C(Br)=C/C1=C(/c1ccccc1S(=O)(=O)O)c1cc(Br)c(O)c(O)c1O`, the growth inhibition was -0.2%.

In the case of `COC1OC2COC(C)(C)OC2C2OC(C)(C)OC12` (stereo not given), the growth inhibition was -18.4%.

For `C=CCNc1nc(Cl)nc2c1cnn2C`, the growth inhibition is 8.55%.

On to `O=C(O)/C=C\C(=O)Nc1ccc2c(c1)Cc1cc(O)ccc1-2`, for which the growth inhibition was 21.9%.

Turning to `CCCCC(Sc1nn(C2OC(COC(=O)c3ccccc3)C(OC(=O)c3ccccc3)C2OC(=O)c2ccccc2)c(=O)[nH]c1=O)C(=O)OCC` (stereo not given), the growth inhibition is -4.7%.

Consider `NC(Cc1ccccc1)C(=O)NC(Cc1ccccc1)C(=O)O` (stereo not drawn) (H-Phe-Phe-OH; configuration not given here), for which the growth inhibition is 6.2% and 4.05%.

With `O=C(O)C(=O)Nc1ccccc1`, the growth inhibition is 1.65%.

With `COC1/C=C/OC2(C)Oc3c(C)c(O)c4c(c3C2=O)C(N)=C(NC2CC2)C(=NC(=O)/C(C)=C\C=C\C(C)C(O)C(C)C(O)C(C)C(OC(C)=O)C1C)C4=O` (stereo not given), the growth inhibition was 31.9%.

In the case of `CCCCCCN1COCC(COc2ccc(Cl)cc2)OC1` (stereo not given), the growth inhibition was 10.7%.

On to `Nc1nc(=S)c2c(ncn2CCO)[nH]1`, for which the growth inhibition was -16.1%.

`Cn1ccnc1Sc1c([N+](=O)[O-])ncn1C`: the growth inhibition was 32.5%.

As for `CCN(CC)CCNc1cc(OC)c(OC)cc1[N+](=O)[O-]`, the growth inhibition was -0.45%.

Turning to `CC1=Nc2cc(Cl)c(Cl)cc2N(C)/C1=C/C1=C(Cl)C(=O)c2cc3c(Cl)ccc(Cl)c3cc2C1=O`, the growth inhibition was -1.4%.

Turning to `O=C1OC(=O)C2C3CC(C(Br)C3Br)C12` (stereo not given), the growth inhibition is -1.2%.

For `CCOC(=N)n1c(=O)n(C2=NCCN2)c2ccccc21`, the growth inhibition is 22.2%.

In the case of `CCOC(=O)C(CC(C)C)NC(=O)c1ccc(C)c(OCc2ccccc2)c1[N+](=O)[O-]` (stereo not given), the growth inhibition was 11.6%.

Take `CN1CCC(O)CC1`: the growth inhibition is 6.35%.

With `Cc1cccc(C)c1NC(=S)N/C=C(\C#N)C(N)=O`, the growth inhibition is -8.65%.

Regarding `Clc1c(Cl)c(Cl)c(C[n+]2c(Cl)sc3ccccc32)c(Cl)c1Cl`, the growth inhibition is 10.3%.

As for `Cc1ccc(NC(=O)C(=O)CC(=O)c2sc(Nc3c(C)cccc3C)nc2C)cc1C`, the growth inhibition was -23.4%.

Take `CC(=O)Nc1cccc(N=Cc2ccc(N(CCOS(C)(=O)=O)CCOS(C)(=O)=O)cc2C)c1`: the growth inhibition was 13.8%.

As to `COC(=O)c1ccccc1NC(=O)c1c(-c2ccccc2Cl)noc1C`, the growth inhibition is 77.2% (active).

In the case of `CC(=O)CC(=O)Nc1ccc2ccccc2c1`, the growth inhibition is -37.9%.

Take `CC1(C)CC(O)CC(C)(C)N1`: the growth inhibition is -1%.

`Nc1c(F)cc(I)cc1F`: the growth inhibition was 10.2%.

Regarding `Nc1nc2cc3nc(N)c(N)nc3cc2nc1N`, the growth inhibition was 13.2%.

On to `O=C1CCCCCCCCCCCCCCCCC1`, for which the growth inhibition is -2.15%.

For `O=C(c1cccc(C(=O)N2CCOCC2)n1)N1CCOCC1`, the growth inhibition is 5.15%.

Take `COC1COCOC1C(OC)C1OCOCC1OC` (stereo not given): the growth inhibition is -4.25%.

Turning to `CCOC(C)=Nc1cc(OC)cc2c1NC(=O)CCS2`, the growth inhibition was 5.6%.

`COc1ccc(-c2cccc(C(=O)O)c2C(=O)O)cc1OC`: the growth inhibition is -7.4%.

Take `O=C1c2cccc3cc([N+](=O)[O-])cc(c23)C(=O)N1C(CO)(CO)CO`: the growth inhibition was 16%.

With `Nc1nc2c(c(=O)[nH]1)N(C=O)C(CCNc1ccc(C(=O)NC(CCC(=O)O)C(=O)O)cc1)CN2` (stereo not given), the growth inhibition is 9%.

For the compound `CCCC(c1ccc(N(C)C)cc1)c1ccc(N(C)C)cc1`, the growth inhibition was 29.3%.

As for `c1ccc2c(c1)/C(=N/c1nccs1)N/C2=N\c1nccs1`, the growth inhibition was 13.1%.

With `CC1CCCN2C(=O)CN(c3ccccc3)CC(=O)N12` (stereo not given), the growth inhibition is 5.35%.

For `O=c1[nH]c(=O)c2nc3c(=O)[nH]c(=O)[nH]c3nc2[nH]1`, the growth inhibition was 2.65%.

On to `Nc1ncc2c(n1)-c1ccccc1OC2`, for which the growth inhibition was -20.9%.

As for `CN(C)c1ccc(O[Si](Oc2ccc(N(C)C)cc2)(Oc2ccc(N(C)C)cc2)Oc2ccc(N(C)C)cc2)cc1`, the growth inhibition was 14.3%.

A short description of the next assay: NCI Yeast Anticancer Drug Screen. Data for the mlh1 rad18 strain (AID 175). The conditions noted are these: S. cerevisiae mlh1 rad18 strain growth inhibition, hits give high values; at 50.0 µM unless noted. A digest of the protocol:
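A repair-deficient yeast strain is exposed to test compound, and growth is scored relative to vehicle-treated controls.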
As to `O=C(C[n+]1ccccc1)c1ccc(O)c(I)c1`, the growth inhibition is 7.4%.

Consider `O=C1C(O)=C(O)C(Br)=C/C1=C(/c1ccccc1S(=O)(=O)O)c1cc(Br)c(O)c(O)c1O`, for which the growth inhibition was 18.4%.

`COC1OC2COC(C)(C)OC2C2OC(C)(C)OC12` (stereo not given): the growth inhibition is 16.3%.

For `C=CCNc1nc(Cl)nc2c1cnn2C`, the growth inhibition is -5.15%.

Take `O=C(O)/C=C\C(=O)Nc1ccc2c(c1)Cc1cc(O)ccc1-2`: the growth inhibition was -0.3%.

For `CCCCC(Sc1nn(C2OC(COC(=O)c3ccccc3)C(OC(=O)c3ccccc3)C2OC(=O)c2ccccc2)c(=O)[nH]c1=O)C(=O)OCC` (stereo not given), the growth inhibition is 7.45%.

For `NC(Cc1ccccc1)C(=O)NC(Cc1ccccc1)C(=O)O` (stereo not drawn) (H-Phe-Phe-OH; configuration not given here), the growth inhibition was 1.6% and 7.7%.

For `O=C(O)C(=O)Nc1ccccc1`, the growth inhibition is -5.8%.

As for `COC1/C=C/OC2(C)Oc3c(C)c(O)c4c(c3C2=O)C(N)=C(NC2CC2)C(=NC(=O)/C(C)=C\C=C\C(C)C(O)C(C)C(O)C(C)C(OC(C)=O)C1C)C4=O` (stereo not given), the growth inhibition is 33.1%.

With `CCCCCCN1COCC(COc2ccc(Cl)cc2)OC1` (stereo not given), the growth inhibition is 50.1%.

For `Nc1nc(=S)c2c(ncn2CCO)[nH]1`, the growth inhibition is 3.85%.

As to `Cn1ccnc1Sc1c([N+](=O)[O-])ncn1C`, the growth inhibition was 10.4%.

For `CCN(CC)CCNc1cc(OC)c(OC)cc1[N+](=O)[O-]`, the growth inhibition was -15%.

Consider `CC1=Nc2cc(Cl)c(Cl)cc2N(C)/C1=C/C1=C(Cl)C(=O)c2cc3c(Cl)ccc(Cl)c3cc2C1=O`, for which the growth inhibition is 20.8%.

Turning to `O=C1OC(=O)C2C3CC(C(Br)C3Br)C12` (stereo not given), the growth inhibition was 21.5%.

In the case of `CCOC(=N)n1c(=O)n(C2=NCCN2)c2ccccc21`, the growth inhibition is -43.8%.

In the case of `CCOC(=O)C(CC(C)C)NC(=O)c1ccc(C)c(OCc2ccccc2)c1[N+](=O)[O-]` (stereo not given), the growth inhibition was -3.9%.

For the compound `CN1CCC(O)CC1`, the growth inhibition is -3%.

Regarding `Cc1cccc(C)c1NC(=S)N/C=C(\C#N)C(N)=O`, the growth inhibition is -49.4%.

`Clc1c(Cl)c(Cl)c(C[n+]2c(Cl)sc3ccccc32)c(Cl)c1Cl`: the growth inhibition is 6.2%.

`Cc1ccc(NC(=O)C(=O)CC(=O)c2sc(Nc3c(C)cccc3C)nc2C)cc1C`: the growth inhibition was -2%.

As for `CC(=O)Nc1cccc(N=Cc2ccc(N(CCOS(C)(=O)=O)CCOS(C)(=O)=O)cc2C)c1`, the growth inhibition was 93.2% (active).

Regarding `COC(=O)c1ccccc1NC(=O)c1c(-c2ccccc2Cl)noc1C`, the growth inhibition was 54.9%.

Consider `CC(=O)CC(=O)Nc1ccc2ccccc2c1`, for which the growth inhibition is -14.6%.

Turning to `CC1(C)CC(O)CC(C)(C)N1`, the growth inhibition was 1.9%.

Consider `Nc1c(F)cc(I)cc1F`, for which the growth inhibition was 1.35%.

As to `Nc1nc2cc3nc(N)c(N)nc3cc2nc1N`, the growth inhibition is 15.1%.

In the case of `O=C1CCCCCCCCCCCCCCCCC1`, the growth inhibition is -13.9%.

As to `O=C(c1cccc(C(=O)N2CCOCC2)n1)N1CCOCC1`, the growth inhibition is 7.15%.

For the compound `COC1COCOC1C(OC)C1OCOCC1OC` (stereo not given), the growth inhibition is -2.8%.

As to `CCOC(C)=Nc1cc(OC)cc2c1NC(=O)CCS2`, the growth inhibition is -40.2%.

Turning to `COc1ccc(-c2cccc(C(=O)O)c2C(=O)O)cc1OC`, the growth inhibition was -10.1%.

For the compound `O=C1c2cccc3cc([N+](=O)[O-])cc(c23)C(=O)N1C(CO)(CO)CO`, the growth inhibition is -4.45%.

As to `Nc1nc2c(c(=O)[nH]1)N(C=O)C(CCNc1ccc(C(=O)NC(CCC(=O)O)C(=O)O)cc1)CN2` (stereo not given), the growth inhibition was 3.25%.

As to `CCCC(c1ccc(N(C)C)cc1)c1ccc(N(C)C)cc1`, the growth inhibition is -30%.

On to `c1ccc2c(c1)/C(=N/c1nccs1)N/C2=N\c1nccs1`, for which the growth inhibition is -6.65%.

Consider `CC1CCCN2C(=O)CN(c3ccccc3)CC(=O)N12` (stereo not given), for which the growth inhibition is 1.95%.

On to `O=c1[nH]c(=O)c2nc3c(=O)[nH]c(=O)[nH]c3nc2[nH]1`, for which the growth inhibition was -27.1%.

Regarding `Nc1ncc2c(n1)-c1ccccc1OC2`, the growth inhibition is -10.4%.

Consider `CN(C)c1ccc(O[Si](Oc2ccc(N(C)C)cc2)(Oc2ccc(N(C)C)cc2)Oc2ccc(N(C)C)cc2)cc1`, for which the growth inhibition was 43.8%.
